# Out of some 69,000 compounds screened, about 8,600 (12%) showed an effect of 50% or more. This is one part of a sample in which strong results are shown more often than they occur.
# Test system: Plasmodium berghei
# Experiment: Screen against P. berghei liver stage (PbLuc), transformed with Luciferase, at 10uM
# Assay type: functional, HepG2
# Conditions: tested at 10 uM
row,Structure (SMILES),INHIBITION [%]
1,Fc1ccc(CN2CCC3(CC2)CCN(Cc2nccs2)CC3)cc1,42.6
2,Cc1nc(-c2ccsc2)ccc1C(=O)N(C)CC(F)(F)F,-4.12
3,O=C1[C@H]2CN(CC3CCOCC3)C[C@H]2CN1c1ccsc1,5.63
4,c1ccc(CCc2n[nH]c(C3CCOC3)n2)cc1 (stereo unspecified),21.5
5,CC(O)CN1CCN(C(=O)c2ccn(-c3ccc(F)cc3)n2)CC1 (stereo unspecified),-7.35
6,Cc1ccc(C)c(OC2CCN(C(=O)CNc3ccccc3Cl)CC2)c1,83.9
7,Cc1nn(CCN2CCSCC2)cc1CNCc1ccccn1,23.5
8,O=C(C1CCOC1)N1CCN(CC2CC2)c2ccccc21 (stereo unspecified),42.8
9,O=C(c1ccco1)N1CCCC2(CN(Cc3ccsc3)CCO2)C1 (stereo unspecified),76.5
10,Cn1cnc2c1CCN(Cc1csc(-c3ccccc3)n1)C2,23.6
11,CC(C)C(C)(O)CNc1cccc(F)c1C#N (stereo unspecified),-23.8
12,COCCCN(Cc1cnc(N2CCCC2)nc1)C1CCN(C)CC1,10.3
13,CSCC(CCO)Nc1nc(C(F)F)nc2ccccc12 (stereo unspecified),-49
14,CN1CCN(Cc2ccccc2CNC(=O)c2cc(Cl)ccc2F)CC1,63.3
15,Cc1cc(C)c(S(N)(=O)=O)cc1C(=O)NCCN1CCC(C)CC1,-7.83
16,CN(Cc1nc(N)c2ccccc2n1)CC1CCCN1c1cccnn1 (stereo unspecified),11.8
17,COc1ccc2cc(NC(=O)CCCNc3ncccn3)cnc2c1,46.1
18,COc1ccc(C(=O)C2CCCN(CCc3ccccc3)C2)c(OC)c1 (stereo unspecified),71.3
19,c1ccc([C@@H]2CN(Cc3ccncc3)C[C@H]2c2cc[nH]n2)cc1,27.2
20,O=c1c(NCCNCCO)c(N2CCN(c3ccccc3)CC2)c1=O,55.5
21,Cc1ccc2nc(C)cc(NCCNS(=O)(=O)c3cccnc3)c2c1,39.7

row,Structure (SMILES),INHIBITION [%]
1,c1cnc(N2CCOCC3(CCCN(Cc4cccs4)C3)C2)nc1 (stereo unspecified),67.2
2,O=C(c1ccccn1)N1CC[C@@H](N2CCOCC2)[C@@H]1Cc1ccccc1,39.2
3,Cc1ccc(F)c(NS(=O)(=O)c2cc3c(c(C(=O)O)c2)OCCO3)c1,14.1
4,C=c1ccoc1=C1NN=C(CNCCn2cccn2)O1,34.1
5,CNC(=O)c1cc2c(nc1N(C)C)CCN(C)CC2,13.3
6,CS(=O)(=O)N1CCC(C(=O)NC(Cc2ccsc2)c2cccnc2)CC1 (stereo unspecified),47.1
7,O=C(C1CCC1)N1CCC2(CCCN2CC2CC2)CC1,22.3
8,O=C(NCCc1cc2nc(-c3ccncc3)ccn2n1)C1CC1,23.6
9,CCOC(=O)[C@H]1[C@@H](O)C(=O)N(C)C12CCN(C(=O)CC(C)C)CC2,22.2
10,CN(C)CCN1CCOCC2(CCCN(C(=O)c3ccccc3)C2)C1 (stereo unspecified),20.9
11,CSC1=Nc2c(cnn2-c2ccc(Cl)cc2)C2=NCCCN12,64.8
12,CCn1cc(-n2cc3nc(N(C)C)[nH]cc-3c2=O)cn1,-13
13,O=C(c1ccc(F)c(F)c1)N1CCCSCC1CN1CCCC1 (stereo unspecified),25.3
14,O=C1CCCN1c1cccc(CNCc2nc(-c3ccco3)no2)c1,-8
15,CN(CC1CCN(CCO)CC1)CC(O)c1ccc(F)cc1F (stereo unspecified),59.1
16,CCn1cc(N)c(-c2nnc3n2CCCC3)n1,21.9
17,CCc1nc(CN(C)Cc2nnc(-c3cccs3)o2)cs1,7.81
18,O=C(c1cccc(Cl)c1)N1CCCn2c(CN3CCCCC3)nnc2C1,55.2
19,CNC(=O)[C@@H](c1ccccc1)N1CCC[C@H]1C(=O)NCc1ccccn1,34.6
20,CN(C)c1cc(C2CCCN2C(=O)c2noc3c2CCCC3)ccn1 (stereo unspecified),-13.2
21,Cc1cnn(CC2CCCCN2Cc2nnsc2Cl)c1 (stereo unspecified),-17.6

row,Structure (SMILES),INHIBITION [%]
1,CCCC1CCCN(Cc2csc(-c3ncccn3)n2)CC1 (stereo unspecified),91.7
2,CC(=O)N1CC(=O)N(c2ccsc2)CC12CCN(Cc1ccccn1)C2 (stereo unspecified),-2.17
3,Cc1ccc(-n2cc(C(=O)N3CCn4c(C)nnc4C3)nn2)cc1,15.9
4,CCCOc1ccccc1CCCNc1ncnc2oc(C)nc12,83.5
5,Cn1cccc1C(=O)N1CC[C@H]2[C@H]1CCN2CC1CC1,55.6
6,Cc1ccc(CN2C[C@@H]3CN(c4ncccn4)C[C@@H]3C2)cc1,40.8
7,Cc1cc(C)n(C2CN(c3nc(-c4ccncc4)nc4c3CCC4)C2)n1,81.4
8,Cc1ncccc1NC(=O)[C@@H]1CCO[C@@H]2CCN(c3ccccc3)C[C@@H]21,41.4
9,O=C(O)c1cnc(N2CCCC2)nc1COc1ccccc1,-14.8
10,Cc1ncsc1CN1CCC2(CC1)CC(=O)N(Cc1ccc(Cl)cc1)C2,-16
11,O=C(c1ccc2[nH]cnc2c1)N1CCCC1Cn1cccn1 (stereo unspecified),-0.514
12,Cn1cc(N2CC3(COCCN(Cc4ccsc4)C3)OCC2=O)cn1 (stereo unspecified),18.2
13,COc1cccc(OC)c1-c1ccnc2cc(CC(=O)NC3CC3)nn12,39.7
14,CCOCC1CN(C(=O)c2cccs2)Cc2cnn(CC3CC3)c21 (stereo unspecified),14.6
15,CCc1[nH]ncc1C(=O)N1CCOC(c2nc(C)n[nH]2)C1 (stereo unspecified),25.6
16,Cc1ccc(F)c(NS(=O)(=O)c2cc(C(=O)O)oc2C)c1,12.7
17,Cc1ncsc1C(=O)N1CCC(O)(CN2CCc3ccccc3C2)C1 (stereo unspecified),45.6
18,CNC(=O)CN1CCCC12CCN(C(=O)c1ccc(F)cc1)CC2,42.4
19,Cc1occc1C(=O)N1C[C@H](Oc2ccccn2)[C@H]2OCCC[C@H]21,34.9
20,CC(=O)N1CC[C@H]2OCC[C@@H](C(=O)NCc3ccco3)[C@H]2C1,35.7
21,O=c1cc(Cn2ccnc2)nc2n1CCCN(Cc1ccco1)C2,8.85

row,Structure (SMILES),INHIBITION [%]
1,CCN(Cc1nc(-c2ccco2)no1)Cc1cccc2c1OCO2,55
2,Cc1cccc(S(=O)(=O)NCC(C)N2CCN(C)CC2)c1Cl (stereo unspecified),-38.2
3,Cc1cccc(N2CCc3ncnc(C4CC4)c3CC2)n1,-11.6
4,CC(C)c1noc(CCCC(=O)NCC2CCS(=O)(=O)C2)n1 (stereo unspecified),21.6
5,O=C(CNCCn1cccn1)NCC1(c2ccccc2)CCCC1,-23.9
6,COc1ccccc1C(C)(C)NC(=O)c1ccc(F)c(NC(C)=O)c1,-47
7,CC(C)C(=O)N1CCN(Cc2ccccn2)CC2(CC(=O)N(C)C2)C1 (stereo unspecified),5.04
8,COc1ccc(Cl)cc1C(=O)N(C)Cc1cc(C)on1,-4.16
9,CC(NCCn1cccn1)c1ccc(F)cc1F (stereo unspecified),16.8
10,CC(C(N)=O)N1CCc2onc(-c3cccc(F)c3)c2C1 (stereo unspecified),18.2
11,Cc1cc(C)nc(C2CCCN2C(=O)c2coc(C)n2)n1 (stereo unspecified),20.2
12,Cc1nc(CN2C(=O)CC[C@@H]3[C@H]2CCN3C(=O)c2ccccn2)cs1,48.6
13,CC(CN1CCOCC1)NC(=O)N(C)Cc1ccc(Cl)s1 (stereo unspecified),-12.6
14,c1csc(-c2nc(CN3CCCC3Cn3cccn3)co2)c1 (stereo unspecified),17.5
15,Cc1ccnc(C2CN(c3ccnc(C)n3)C2)n1,28.6
16,COc1ccc(CCN(C)C2CCCN(Cc3noc(C)n3)C2)cc1 (stereo unspecified),-42.3
17,c1csc(CN2C[C@H](OCC3CCOCC3)[C@H]3COC[C@H]32)n1,26.5
18,CC(Nc1ncnc2sccc12)c1cnn(C)c1 (stereo unspecified),38.7

# Reference: ChEMBL document CHEMBL4513216, “Probing the Open Global Health Chemical Diversity Library for Multistage-Active Starting Points for Next-Generation Antimalarials” (ACS Infect Dis, 2020)
